Drawing on PubChem BioAssay (NCI), this text covers growth for 27 compounds.

The structures appear in SMILES notation. “And” between values parts separate entries of the source, which are not always exact repeats. Equal entries are not always repeated. This is part of a sample that, as a whole, favours compounds with a hit. Of some 83,000 tested, about 20% had one in any assay.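 Single-dose data. Exposure time 48 hours. Values below 10 considered active.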 The source made the active and inactive calls.

This test concerns HL-60(TB) leukemia. The test can be described thus: NCI-60 one-dose screen, 48 h (100 = growth as untreated, 0 = no growth, -100 = all killed). Particulars: 10 µM unless noted.
In the case of `Cc1ccc(C(=O)CSc2nc3ccc(C)cc3c(=O)n2-c2ccc(F)cc2)cc1`, the growth was 123% (inactive).

In the case of `C#C[C@]1(O)CC[C@H]2[C@@H]3CC=C4c5sc(-c6ccc(O)c(O)c6)nc5CC[C@]4(C)[C@H]3CC[C@@]21C`, the growth is -54.1% (active). With `Cc1ccc(-c2nc(Nc3ccc(S(N)(=O)=O)cc3)c3ccccc3n2)cc1`, the growth was 24.9% (inactive).

Take `CCOC(=O)c1ccc(NC(=S)NC(=O)c2cccc(NC(=O)c3ccc(C)cc3)c2)cc1`: the growth is 102% (inactive). Next, `CCCn1c(NC(=O)c2cccc(C(N)=O)c2)nc2ccc(CN3CCCCC3)cc21`: 72.9% (inactive). Take `C=C(c1ccc(OC)c(N)c1)c1cc(C)nc2ccccc12`: the growth was -22.8% (active).

With `Cn1cc(-c2cc3nc(-c4c[nH]c5ccc(Br)cc45)cc(N)n3n2)c2ccccc21`, the growth was -45.3% (active). Consider `NS(=O)(=O)c1ccc(-n2cc(-c3cccc(NC(=O)c4cc(C(F)(F)F)cc(C(F)(F)F)c4)c3)nn2)cc1`, for which the growth is 63.4% (inactive).

In the case of `CSc1ccc(NC(=O)c2ccc3nn(/C(C#N)=C/c4ccccn4)nc3c2)cc1`, the growth is -18.9% (active). Next, `Cc1nn(-c2ccccc2)c2nc(C)n(C(=O)N/N=C/c3ccccc3)c(=O)c12`: 104% (inactive); `Cc1c(C(=O)NNC(=O)c2ccc(Cl)cc2)nnn1-c1ccc(Cl)cc1`: 100% (inactive); `O=C(Nc1ccc(-c2ccc3c(c2)NC(=O)/C3=C\c2ccc[nH]2)cc1)Nc1cccc(Cl)c1`: 10.6% (inactive). In the case of `O=C(c1ccccc1)n1ccc(-c2cc3cc(Br)ccc3oc2=O)n1`, the growth was -13.5% (active).

Regarding `O=C(Nc1cccc(C(F)(F)F)c1)c1cncc(C#Cc2cnc3cccnn23)c1`, the growth is 29.9% (inactive). To `CS(=O)(=O)Nc1cccc(-n2c(COc3ccc(OC(F)(F)F)cc3)nc3ccccc32)c1` belongs 111% (inactive) and 95.1% (inactive). To `CN(C)c1nc(NCCNS(=O)(=O)c2ccc(C3=Nc4c(N)nc(N)nc4NC(c4ccccc4)C3)cc2)nc(Nc2ccc(F)cc2)n1` (configuration not stated) belongs -6.76% (active). As for `Nc1nn2c(-c3cc4ccccc4oc3=O)ccnc2c1N=Nc1ccccc1`, the growth was 108% (inactive).

`CCOc1ccc(-c2c(C#N)c(-c3ccc(Cl)cc3)nc3n[nH]c(-c4ccc(Cl)cc4)c23)cc1OC`: the growth was 4.06% (active). In the case of `NS(=O)(=O)c1ccc(Nc2nc(N/N=C/c3cc(Br)c(O)c(Br)c3)nc(Nc3ccccc3)n2)cc1`, the growth was 47.3% (inactive). As to `O=C(CCN1C(=O)/C(=C/c2ccc(F)cc2)SC1=S)N1CCOCC1`, the growth is 86.4% (inactive). As to `COc1cc2oc(-c3cccc(C(=O)Nc4cccc([N+](=O)[O-])c4)c3)cc(=O)c2c(OC)c1OC`, the growth is 101% (inactive).

For the compound `Cc1ccc(C(=O)Nc2cc(-n3cnc(F)c3)cc(C(F)(F)F)c2)cc1C#Cc1cnc2cccnn12`, the growth is 23.5% (inactive). For the compound `O=C(/C=C/Nc1ccc(F)cc1F)c1ccc2c(c1)Nc1ccccc1S2`, the growth was 26.9% (inactive). With `COc1ccc2[nH]c(O)c(N=Nc3nc(-c4ccc(Br)cc4)cs3)c2c1`, the growth is 73.5% (inactive). Next, `CNC(=O)c1cccc(NC(=O)c2ccc3c(c2)nnn3/C(C#N)=C/c2ccccn2)c1`: -14.7% (active); `Cc1ccc([C@H]2C(C(=O)c3ccc(Cl)cc3)C3(N[C@@H]2c2ccccc2)C(=O)Nc2ccc(Cl)cc23)cc1` (some centres not stated): 34.1% (inactive); `COc1ccc2[nH]cc(-c3nc(N)nnc3-c3cn(C)c4ncc(Br)cc34)c2c1`: -44.9% (active).
